Results reported in PubChem BioAssay (NCI).
The panel holds about 83,000 compounds, 20% with a hit somewhere; the sample as a whole holds those more often.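 Activity criterion: percent growth below 10, measured after cells in 96-well plates were exposed to a single compound concentration for 48 hours.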 Values without a mark were called inactive. Calls of active or inactive are those of the source.

Key:
Experiment in all cases: NCI-60 one-dose screen, 48 h (100 = growth as untreated, 0 = no growth, -100 = all killed)
DU-145 prostate = conditions: 10 µM unless noted
K-562 leukemia = conditions: 10 µM unless noted
MALME-3M melanoma = conditions: 10 µM unless noted
MDA-MB-231 breast = conditions: 10 µM unless noted
RXF 393 renal = conditions: 10 µM unless noted
SF-268 CNS = conditions: 10 µM unless noted
SF-295 CNS = conditions: 10 µM unless noted
SF-539 CNS = conditions: 10 µM unless noted
UACC-257 melanoma = conditions: 10 µM
M14 melanoma = conditions: 10 µM unless noted
HCT-15 colon = conditions: 10 µM unless noted
HT29 colon = conditions: 10 µM unless noted
SNB-75 CNS = conditions: 10 µM unless noted
SNB-19 CNS = conditions: 10 µM unless noted
U251 CNS = conditions: 10 µM unless noted
PC-3 prostate = conditions: 10 µM unless noted
SK-MEL-5 melanoma = conditions: 10 µM unless noted
UACC-62 melanoma = conditions: 10 µM unless noted
LOX IMVI melanoma = conditions: 10 µM unless noted
SK-MEL-28 melanoma = conditions: 10 µM unless noted

| Compound | growth (DU-145 prostate) | growth (K-562 leukemia) | growth (MALME-3M melanoma) | growth (MDA-MB-231 breast) | growth (RXF 393 renal) | growth (SF-268 CNS) | growth (SF-295 CNS) | growth (SF-539 CNS) | growth (UACC-257 melanoma) | growth (M14 melanoma) | growth (HCT-15 colon) | growth (HT29 colon) | growth (SNB-75 CNS) | growth (SNB-19 CNS) | growth (U251 CNS) | growth (PC-3 prostate) | growth (SK-MEL-5 melanoma) | growth (UACC-62 melanoma) | growth (LOX IMVI melanoma) | growth (SK-MEL-28 melanoma) |
| --- | --- | --- | --- | --- | --- | --- | --- | --- | --- | --- | --- | --- | --- | --- | --- | --- | --- | --- | --- | --- |
| COc1ccc(-c2nc(-c3ccccc3)c(-c3ccccc3)n2C2CC2)cc1OC1CCCCC1 | 73.2% | 31.4% | 76.5% | 61.2% | 73.7% | 56.3% | 54.8% | 81% | 85.1% | 76.7% | 41.7% | 49.2% | 56.3% | 83.7% | 43.9% | 43.4% | 36% | 60.8% | 45.6% | 77.7% |
| CCN(C(=O)c1cc2ncccc2[nH]1)[C@H]1CCC[C@@H](NCc2cccc(F)c2)C1 | 104% | 105% | 92% | 91.4% | 95.1% | 102% | 102% | 98.5% | 107% | 113% | 100% | 105% | 88% | 98.7% | 107% | 102% | 96.3% | 98% | 94.8% | 103% |
| O=S(=O)(O)CCl | 109% | 94.6% | 102% | 108% | 107% | 100% | 102% | 101% | 98.5% | 97.1% | 96.3% | 95.9% | 86.1% | 106% | 97.1% | 91.6% | 103% | 100% | 86.8% | 102% |
| Nc1c(C(=O)Nc2c(Cl)cccc2Cl)sc2nc3c(cc12)CCCCC3 | 70.4% | 24.1% | 61.5% | 63.4% | 3.29% (active) | 60.5% | 54.4% | 38.2% | 50.7% | 43.8% | 32.5% | 34.1% | 26.7% | 68.5% | 66.7% | 70.6% | 66.3% | 29% | 58.6% | 59.2% |
| COc1ccc(C2CC(=O)Nc3c2c(C)nn3-c2nc3ccccc3[nH]2)cc1OC (stereo not given) | 86.6% | 63% | 38.5% | 87.1% | 12.2% | 69.9% | -9% (active) | 97.7% | 89% | 48.1% | 85.9% | 95.3% | 50.9% | 84.9% | 84.4% | 75.4% | 71.2% | 68.8% | 44.2% | 88.1% |
| CCN(CC)CCCC(C)N=c1cc(Nc2cc(=NC(C)CCCN(CC)CC)c3cc(OC)ccc3o2)oc2ccc(OC)cc12 (stereo not given) | 2.37% (active) | -38.4% (active) | -80.1% (active) | -51.7% (active) | -68.4% (active) | -32.1% (active) | -9.83% (active) | -90.2% (active) | -79.1% (active) | -87.9% (active) | -16.7% (active) | -42% (active) | -90.8% (active) | 2.11% (active) | -57.6% (active) | -26.4% (active) | -97.8% (active) | -72.5% (active) | -77.7% (active) | -94.6% (active) |
| O=c1c2cccc3c(Nc4ccc(F)cc4)ccc(c32)c2nc3ccccc3n12 | 95.5% | 89.5% | 94.1% | 70.9% | 98% | 95.3% | 109% | 83.8% | 86.2% | 96.7% | 71.1% | 92.6% | 70.8% | 77.6% | 92% | 77.2% | 70.4% | 67.8% | 83.6% | 103% |
| COc1ccc(-c2nc3sccn3c2-c2ccnc(NCCNS(=O)(=O)c3ccc(C(F)(F)F)cc3)n2)cc1 | 15.8% | 6.19% (active) | 8.25% (active) | 16% | 18.5% | 0.178% (active) | -28.5% (active) | 0.637% (active) | 13.3% | 10.1% | 9.19% (active) | 14.5% | 29.5% | 34.2% | 15.4% | 9.86% (active) | -94.1% (active) | 0.0074% (active) | 2.4% (active) | 13.9% |
| COC1=CC(c2ccc[nH]2)=N/C1=C\c1[nH]c(C)c(C(=O)CCCCC(=O)Nc2ccccc2)c1C | 6.29% (active) | 62.4% | 87.7% | -10.1% (active) | -63.9% (active) | 44.1% | -2.61% (active) | 78.6% | 74.4% | 13.1% | -3.38% (active) | -54.4% (active) | 46.8% | 64.2% | 1.79% (active) | -40.5% (active) | 84.7% | 101% | -71.8% (active) | 63.9% |
| COc1ccc(S(=O)(=O)NCCNc2nccc(-c3c(-c4ccccc4)nc4sccn34)n2)cc1 | 20.2% | 18.5% | 60.9% | 36.6% | 30.8% | 20.5% | 16.6% | 45.3% | 46% | 29.4% | 19.4% | 25.4% | 21.8% | 39.3% | 32.7% | 23.1% | -80% (active) | 24.8% | 18.8% | 31.3% |
| CCCCCCCCCCn1cc[n+](C)c1 | 75.4% | 64.2% | 8.94% (active) | 41.5% | -20.8% (active) | 58.7% | 9.99% (active) | 30.5% | -12.4% (active) | 24.6% | 82% | 12.3% | -10.6% (active) | 45.5% | 21.7% | 6.6% (active) | -33.1% (active) | 31.1% | 23.9% | 34.9% |
| CCC1CCc2nc3sc(C(=O)Nc4ccccc4F)c(N)c3cc2C1 (stereo not given) | 55.8% | 37.8% | 48.7% | 69.9% | 79.6% | 61.5% | 46.6% | 75% | 57.5% | 44.4% | 35.3% | 39.5% | 66.1% | 76% | 65.5% | 67.3% | 40.2% | 47.9% | 62.8% | 59.9% |
| CN(C)c1ccc(C2CC(c3ccccc3)=NN2/C=C2\SC(=O)NC2=O)cc1 (stereo not given) | 57.7% | 100% | 89% | 93.3% | 96.5% | 90.9% | 98% | 76% | 115% | 93.7% | 85.9% | 108% | 83.6% | 87.6% | 103% | 91.3% | 78.8% | 90.7% | 74.3% | 91.1% |
| COc1ccc(C(=O)c2cc(OC)c(OC)c(OC)c2)cc1/C=C/C(=O)c1ccc2c(c1)OCO2 | 33.8% | 12.9% | 12.5% | 11.2% | 17.4% | 8.85% (active) | 77.3% | -33.8% (active) | 51.3% | 25.3% | -22.6% (active) | -27.2% (active) | 28.2% | 11.8% | -19.1% (active) | 24% | 8.97% (active) | -63.5% (active) | -36.5% (active) | -57% (active) |
| COc1cccc(/C=C/c2c(C(=O)O)cccc2[N+](=O)[O-])c1OC | 102% | 90.4% | 94.8% | 107% | 108% | 95.8% | 91.6% | 104% | 101% | 103% | 103% | 104% | 89.3% | 105% | 95.9% | 96.8% | 106% | 109% | 99.2% | 109% |
